# The source made the active and inactive calls. How the source made its calls: active means hit-call score of the fitted dose curve at least 0.9, where 1 is the maximum; inactive means score below 0.9.
# Read-out: Bcl-2 (BAX) gene, BAX (gene 581)
# Experiment: LTEA_HepaRG_BAX: Life Technologies and Expression Analysis (LTEA) Assay for Bcl-2 (BAX) gene using HepaRG (AID 2283470)
# Conditions: mRNA level, 48 h; actives raise or lower the signal
# Description: LTEA_HepaRG is a cell based, multiplexed-readout assay that uses HepaRG, a human liver cell line, with measurements taken at 48 hours after chemical dosing on a 96-well plate.LTEA_HepaRG_BAX is one of 102 assay component(s) measured in the LTEA HepaRG cell culture assay. It is a marker of Cell proliferation, survival, death.Data from the assay component LTEA_HepaRG_BAX was analyzed into 1 endpoint. This assay endpoint, LTEA_HepaRG_BAX, was analyzed with bidirectional fitting relative to DMSO as the negative control and baseline of activity. Using a type of inducible reporter, measures of mRNA induction for gain or loss-of-signal activity can be used to understand regulation of transcription factor activity. To generalize the intended target to other relatable targets, this assay endpoint is annotated to the cell cycle intended target family, where the subfamily is Cell proliferation, survival, death.
# A total of 1060 chemcials from the ToxCast library were tested in eight-point concentration-response experiments. Cell culture and cytotoxicity assays were conducted at Thermo Fisher Scientific's Custom Services facility (Madison, WI). A single lot of human HepaRG cells (Thermo Fisher Scientific, Frederick, MD) was used for the cell culture experiments. 96-well format collagen type I coated plates of human HepaRG cells were prepared using established methods. Briefly, cryopreserved HepaRG cells were thawed, plated at a density of approximately 100,000 cells/well in HepaRG Thaw, Plate, and General Purpose media (HPRG770, Thermo Fisher Scientific), and incubated for 48 hours. 0.5% DMSO was selected as vehicle control to balance the requisite need of DMSO in HepaRG cultures to maintain differentiation (for example, baseline metabolism, proportions of hepatocytes vs. cholangiocytes), while enabling further hepatic receptor pathway activation (for example, PXR and CAR) in response to chemical exposure. 48 hours after plating, the culture medium was replaced with HepaRG Serum-Free Incudtion Media. Cells were exposed to each test chemical in duplicate and maintained in CO2 incubators for another 48 hours. Chemical plates were thawed to room temperature and 200x concentrations of treatment groups were prepared. 8-point conentration-reponse curves were made with the highest exposure at 100 uM, followed by half-log dilutions, all in 0.5% DMSO. Each test plate contained variouse controls, induction positive controls (1mM phenobarbital), cytotoxicity positive controls ([…] aflatoxin B1), vehicle controls (0.5% DMSO), and total lysis controls (0.5% DMSO). Cell morphology images were taken using an Essen IncuCyte FLR automated microscope, with six 96-well plates imaged in about 24 minutes. Images were captured and exported and JPEG files. Spent culture media was transfered to black-well plates for the LDH assay, and remaining media was sorted at -80 C for later use. Cells were treated with RLT buffer and frozen until shipped for gene expression analysis. Total RNA was isolated from the cell suspension in 75 uL of Buffer RLT (Qiagen, Germantown, MD 20874) by Quintiles/Expression Analysis (Durham, NC) using a custom isolation procedure. Total RNA from each plate well was transferred to a preamplification plate. Fluidigm's 96.96 Dynamic ArrayTM (Fluidigm, Amsterdam, the Netherlands) technology was used for gene expression analyses by quantitative reverse transcription polymerase chain reaction (qRT-PCR, performed by Quintiles/Expression Analysis, Durham, NC)89. Standard TaqManTM Assays (Applied Biosystems/ThermoFisher Scientific, Foster City, CA) were used to assess the expression of 93 genes selected based on their selectivity and sensitivity to important hepatic receptors known to be modulated by environmental chemicals; importance in human hepatocyte functionality; and hepatotoxicity. […]
SMILES,outcome,AC50
[O-][Cl+]O,inactive,–
ClC1=C(Cl)[C@]2(Cl)[C@H]3[C@H]([C@@H]4C=C[C@H]3C4)[C@@]1(Cl)C2(Cl)Cl,inactive,–
CO[C@@H]1[C@H](OC(=O)NC(=O)CCl)CC[C@]2(CO2)[C@H]1[C@@]1(C)O[C@@H]1CC=C(C)C,inactive,–
OCCCBr,inactive,–
O=C(Oc1ccc(Br)cc1)N1CCN2CCC1CC2,inactive,–
Clc1ccc(Cl)c(Cl)c1,inactive,–
ClC1=C(Cl)C2(Cl)C3C(Cl)C=CC3C1(Cl)C2(Cl)Cl (stereo not given),inactive,–
CCCCCCCCOC(=O)c1ccc(C(=O)OCCCCCCCC)c(C(=O)OCCCCCCCC)c1,inactive,–
Nc1cc(Cl)cc(C(=O)O)c1Cl,inactive,–
COc1cc(C=O)cc2c1[C@H](COC(N)=O)[C@]1(OC(C)=O)ON2C[C@H]2[C@@H]1N2C(C)=O,inactive,–
c1ccc(N=Nc2ccccc2)cc1,inactive,–
C1=Cc2cccc3cccc1c23,inactive,–
[Cl-].[Cl-].[Hg+2],inactive,–
CC(O)CCO (stereo not given),inactive,–
COP(=S)(OC)SCN1C(=O)c2ccccc2C1=O,inactive,–
Cc1cccc(N)c1N,inactive,–
Cc1ccc(N)cc1,inactive,–
CCC12COCN1COC2,inactive,–
COC(=O)Nc1nc2ccccc2[nH]1,inactive,–
CCCCCCCCn1sccc1=O,inactive,–

SMILES,outcome,AC50
C[N+](C)(C)CC1CO1 (stereo not given),inactive,–
CC(C)(C)C(O)(CCc1ccc(Cl)cc1)Cn1cncn1 (stereo not given),inactive,–
CC(C)COC(=O)c1ccccc1C(=O)OCC(C)C,inactive,–
c1ccc(C2CO2)cc1 (stereo not given),inactive,–
[As]#[In],inactive,–
CS(=O)(=O)NC(=O)c1cc(Oc2ccc(C(F)(F)F)cc2Cl)ccc1[N+](=O)[O-],inactive,–
CCC[CH2][Sn]([Cl])([CH2]CCC)[CH2]CCC,–,1.72 µM (active)
CCCCOC(=O)c1ccccc1C(=O)OCc1ccccc1,inactive,–
COC(=O)c1ccccc1N,inactive,–
Cc1ccc(N=C=O)cc1N=C=O,inactive,–
Nc1ccc(N=Nc2ccccc2)cc1,–,6.31 µM (active)
ClCCOCCCl,inactive,–
CCCCCOC(=O)c1ccccc1C(=O)OCCCCC,inactive,–
CCCCC(CC)COC(=O)c1ccc(C(=O)OCC(CC)CCCC)c(C(=O)OCC(CC)CCCC)c1 (stereo not given),inactive,–
CN(C)c1ccc(C(=O)c2ccc(N(C)C)cc2)cc1,inactive,–
O=C(O)C1C2CCC(O2)C1C(=O)O (stereo not given),inactive,–
O=[N+]([O-])C(Br)(CO)CO,inactive,–
Oc1ccc2ccc3cccc4ccc1c2c34,inactive,–
C[C@]12C=CC3=C4CCC(=O)C=C4CC[C@H]3[C@@H]1CC[C@@H]2O,inactive,–
O=P(OCCCl)(OCCCl)OCCCl,–,9.92 µM (active)
